The list is not random: actives were taken first. Their share in the collection is about 9.5%.
RE007 growth inh = qHTS Assay for Inhibitors of the HIV-1 protein Vpr | S. pombe RE007 Vpr strain, BacTiter-Glo ATP luminescence, 24 h | Potency, µM (highest dose often 92.2 µM), without a hit: at the top dose activity change, negative = less growth, usual class: inhibitors | hit rate 0.21% among 360,000 | AID 651644, 2012; active = well fitted falling curve with a large enough effect; inconclusive = small, poorly fitted or top-dose-only effect; inactive = no such curve, though single readings can be large or run the other way; also: % is scaled to controls: 0 for no effect and ±100 for the full control effect; nearly all actives have a fitted effect of over 50% in size
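Fission yeast RE007 carrying one integrated HIV-1 vpr copy, seeded at OD 0.01 in PMG+AL medium with 23 nL pinned compound. Grown 24 h at 30 degrees; viability read by BacTiter-Glo luminescence after 5 min.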
NS1 function inh = qHTS Assay for Inhibitors of Influenza NS1 Protein Function; Potency, µM (highest dose often 46.1 µM), inactives show at the top dose activity, positive = more growth; hit rate 0.4% among 270,000; calls by dose curve; also: actives are rising curves; nearly all actives have a fitted effect of over 50% in size
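S. cerevisiae expressing influenza A NS1, grown in glucose, washed, then diluted 1:100 into pH 6.0 -URA galactose medium with 23 nl compound. Growth recovery read as OD600; NS1-free strain serves as control.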
Pf growth 48h = Primary qHTS for delayed death inhibitors of the malarial parasite plastid, 48 hour incubation; P. falciparum luciferase growth in erythrocytes, 48 h; Potency, µM (highest dose often 28.7 µM), inactives show at the highest dose activity change, negative = inhibition, usual class: inhibitors; hit rate 5.9% among 310,000; AID 504832, 2011; also: % is scaled to controls: 0 for no effect and ±100 for the full control effect
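Parasite viability was followed by luminescence of a genomically integrated firefly luciferase. Cultures held 0.1% parasitemia at 2% hematocrit (final), incubated under 5% CO2 at 37 C.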
Pf growth 96h = Primary qHTS for delayed death inhibitors of the malarial parasite plastid, 96 hour incubation. P. falciparum luciferase reporter growth, 96 h. Potency, µM (doses to about 28.7 µM), for inactives: at the highest dose activity change, negative = inhibition, usual class: inhibitors. hit rate 6.9% among 320,000; also: % is scaled to controls: 0 for no effect and ±100 for the full control effect
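Plates of compound plus infected erythrocytes (2% hematocrit, 0.05% parasitemia final) incubate 96 hours, 37 C, 5% CO2. Detection reagent added; reduced luminescence from the parasites' luciferase reporter flags inhibition.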
SARS PLpro yeast = qHTS of Yeast-based Assay for SARS-CoV PLP. S. cerevisiae expressing SARS-CoV PLpro, growth rescue. Potency, µM (highest dose often 32.9 µM), inactives show at the highest dose activity, positive = growth rescue, hits mostly activators. hit rate 0.19% among 330,000; calls by dose curve; also: 0% is about no effect; nearly all actives have a fitted effect of over 55% in size
The depositor's hits bear a star; ? = inconclusive; . = no result given. Unless noted, calls follow the shape of the dose curve; as a rule, active = well fitted inhibition curve with a large enough effect; inconclusive = small, poorly fitted or top-dose-only effect, or another doubt; inactive = no such curve, though single readings can be large or run the other way. Potency is read from the fitted curve at half-maximal effect.

SMILES	RE007 growth inh	NS1 function inh	Pf growth 48h	Pf growth 96h	SARS PLpro yeast
CCOc1ccc(-c2nnn(CC(=O)NCc3ccc(F)cc3)n2)cc1OCC	6.1%	-3.0%	2.5%	?	2.9%
COc1ccc(C(c2nnnn2Cc2ccccc2)N2CCN(C/C=C/c3ccccc3)CC2)cc1 (stereo unspecified)	-5.8%	.	.	.	.
O=C(CN1C(=O)NC2(CCCC2)C1=O)NCCN1C(=O)S/C(=C\c2ccccc2F)C1=O	3.6%	.	?	4.65µM*	1.8%
COc1ccc(CN(CCCN2CCOCC2)C(=O)Nc2cccc(Cl)c2)cc1OC	-2.2%	-12.6%	?	11.7µM*	-6.9%
COc1ccccc1-c1cn[nH]c1-c1ccc(OCc2ccccc2F)cc1O	2.9%	-44.7%	7.38µM*	3.7µM*	-5.0%
Cc1oc2c(c1C(=O)N1CCC(C)CC1)C(=O)c1ccccc1C2=O	-7.2%	-0.4%	0.233µM*	0.0928µM*	4.7%
CCC(c1nnnn1C(C)(C)CC)N(CCCN1CCOCC1)Cc1cc2cccc(C)c2[nH]c1=O (stereo unspecified)	15.1%	-1.7%	.	?	7.3%
CCC(C(=O)NC1CCCC1)N(C(=O)Cn1nnc(-c2ccc(C)cc2)n1)C1CCCC1 (stereo unspecified)	5.9%	.	.	.	.
COc1ccc(C(=O)CC(=O)C(=O)Nc2ccc(C)c(Cl)c2)cc1	-0.3%	0.4%	.	13.7%	2.7%
Cc1cc(C)c2c(ccc3ccccc32)n1	0.0%	.	.	.	.
CN(C)c1ccc(N/C=C/C(=O)C(C)(C)C)cc1	0.3%	-0.9%	2.33µM*	.	-15.4%
COc1ccc(N2C(=O)CSC23C(=O)N2c4c(cccc43)C(C)=CC2(C)C)cc1 (stereo unspecified)	-2.2%	-8.6%	.	7.38µM*	-24.8%
COCCn1c(SCC(=O)Nc2ccc(N3CCOCC3)cc2)nc2ccccc21	8.7%	4.3%	-4.2%	?	13.2%
COc1cc2[nH]c3c(=O)n4c(nc3c2cc1OC)SCCC4	7.0%	.	101.9%	2.9%	-1.0%
CCCCCn1c(SCC(=O)OCC)nc2cc(C(=O)NCc3ccco3)ccc2c1=O	-2.0%	6.7%	?	14.8%	1.7%
COC(=O)c1ccc(CSc2nc3ccccc3c(=O)n2-c2ccccc2)o1	10.8%	10.0%	-27.8%	.	-1.0%
COc1ccc(Oc2coc3c(CN4CCOCC4)c(O)ccc3c2=O)cc1	0.2%	-0.5%	.	2.94µM*	5.3%
FC(F)(F)c1cccc(CN2CCCCCC2)c1	7.5%	14.0%	-0.3%	.	-0.3%
CC(Oc1ccc(Cl)cc1Cl)C(=O)Nc1ccncc1 (stereo unspecified)	-19.0%	-154.3%	10.4µM*	-5.4%	-21.4%
CN1CCN(c2ccc(S(=O)(=O)N3CCOCC3)cc2NC(=O)COc2ccc(F)cc2Cl)CC1	-9.7%	-1.4%	?	13.1µM*	-3.8%
COc1cccc(CC(NC(C)=O)C(=O)NC2CCN(S(=O)(=O)c3ccc(NC(C)=O)cc3)CC2)c1 (stereo unspecified)	-2.8%	-2.7%	-22.7%	-2.2%	-1.6%
COc1ccc(NC(=O)c2cc(C3CCCCN3S(C)(=O)=O)on2)c(C)c1 (stereo unspecified)	1.4%	.	.	.	.
O=C1[C@H](Cc2ccccc2)NCCCC[C@H](c2ccco2)N1Cc1ccccc1	-2.0%	.	.	.	.
CC12CCC(=O)N1C(C(=O)Nc1cccc(S(=O)(=O)N3CCCCCC3)c1)CS2 (stereo unspecified)	-12.3%	.	-13.4%	13.1µM*	5.4%
Cc1ccc(N(CC(=O)NC2CCCCC2C)S(=O)(=O)c2c(C)noc2C)cc1 (stereo unspecified)	1.6%	16.0%	?	9.28µM*	3.4%
Cc1ccccc1NC(=O)CSc1nc(Nc2ccccc2)nc(N2CCOCC2)n1	9.1%	-25.9%	?	.	-10.8%
Cc1ccc(NC2CCCN(C(=O)c3cc4ncccn4n3)C2)cc1C (stereo unspecified)	2.3%	4.4%	-0.5%	?	-4.4%
